According to PubChem BioAssay AID1745848 (National Center for Advancing Translational Sciences (NCATS), 2022):
In all, about 2,100 compounds went through this assay and about 940 (45%) were called active. Another 48% or so got no clear call; they are omitted. The set was probably picked from earlier hits. Some of the results follow. A number with no mark means an inactive call. Calls come from the whole dose curve; as a rule, active = well fitted inhibition curve with a large enough effect; inconclusive = small, poorly fitted or top-dose-only effect; inactive = no such curve, though single readings can be large or run the other way.

test: Confirmatory qHTS for Inhibitors of ATXN expression; settings: ATXN2-luciferase reporter cells, luminescence, 24 h; series mostly up to 57.5 µM; activity change, negative = inhibition: at the top concentration; note: nearly all actives have a fitted effect of over 65% in size;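 for activity change, negative = inhibition: 0% = DMSO vehicle wells and -100% = medium-only wells without cells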
Source text: PI: Daniel Scoles Ph.D. University of Utah School of Medicine, Salt Lake City, Utah MLPCN Grant: NS073009 Spinocerebellar ataxia type 2 (SCA2) is a multisystem neurodegenerative disease caused by a dominantly acting mutation leading to expansion of a polyQ domain in the ataxin-2 protein (ATXN2). SCA2 patients develop progressive ataxia and later lose function in other neuronal systems. Prominent parkinsonian signs develop in some patients. Like many neurodegenerative disorders, no symptomatic or disease-modifying treatments are known. The primary objective of the proposed research is to identify compounds inhibiting ATXN2 expression and to test them for efficacy in SCA2 mouse models. We have developed a cell-based assay paired with an in vivo mouse model using identical luciferase expression constructs. This approach takes advantage of an ATXN2-luciferase transgene, with the luciferase gene flanked by the upstream and downstream portions of the ATXN2 gene. Here we describe a 5-7 dose quantitative high thoroughput screen (qHTS) for compounds lowering ATXN2 expression. We screened the NIH Molecular Libraries Small Molecule Repository (MLSMR) and NCGC's mechanistically annotated (MIPE) and drug repurposing (NPC) collections of compounds for lowering expression of an ATXN2-luciferase reporter in HEK-293 cells. The assay is a multiplexed cell viability assay to ensure target reduction in the absence of cytotoxicity. Secondary qHTS assays included a CMV-luciferase reporter expressed in HEK-293 cells as well as a biochemical assay using recombinant luciferase to detect inhibitors of the reporter enzyme. Compounds that inhibit ATXN2 expression but is not cytotoxic were selected for confirmatory and secondary screens.
PROTOCOL TABLE (as described by Inglese J, Shamu CE and Guy RK. 2007) SEQUENCE No. (e.g., 1, 2, 3, etc.); PARAMETER (e.g., Cells, Incubation, Reagent, etc.); VALUE; DESCRIPTION. 1; Cells; 4 uL; white, solid bottom, 1536-well Greiner assay plate. 2; Incubation; 2 hr; 37 degree C in 5% humidified CO2. 3; Compounds; 23 nL; Kalypsis pintool (Wako USA) equipped with a 1536-well pin head. 4; Incubation; 24 hr; 37 degree C in 5% humidified CO2. 5; Reagent; 1 uL; Gly-Phe-7-Amino-4-trifluoromethylcoumarin. 6; Incubation; 30 min; 37 degree C in 5% humidified CO2. 7; Detection; Fluorescence; ViewLux plate reader (PerkinElmer). 8; Reagent; 3 uL; SteadyGlo luciferase solution (Promega). 9; Incubation; 5 min; room temperature. 10; Detection; Luminescence; ViewLux plate reader (PerkinElmer). NOTES (numbers refer to Sequence numbers above) 1. […] expressing ATXN2-luciferase reporter were suspended in phenol-red free DMEM and dispensed in assay plates using a Multidrop Combi dispenser (Thermo Fisher Scientific). Wells containing medium only were plated on each plate, and values were used to normalize (100% inhibition) in the luciferase and CellTiter-Fluor assays. 2. Assay plates were incubated. Evaporation was prevented by covering assay plates with metal lids containing holes to allow gas diffusion. 3. Compounds were added in a dose response manner with the final concentrations of 57, 11.4, 2.28, 0.46, 0.091, 0.018, 0.0037 uM. Vehicle-only plates, with DMSO being pin-transferred to columns 5-48, were inserted uniformly at the beginning and the end of each library to monitor and record any shifts in assay performance. 5. 125 uM Gly-Phe-7-Amino-4-trifluoromethylcoumarin (MP Biomedicals) working concentration was used at a final concentration of 25 uM. 7. To assess cell viability; the assay plates were read using the ViewLux high-throughput CCD imager (PerkinElmer), wherein single end-point fluorescence measurement was acquired (excitation 405/10; emission 540/25 nm). 8. Detection reagent SteadyGlo Luciferase (Promega) was added to the assay plate. 10. Luminescence is then measured on the ViewLux imager equipped with a clear emission filter using a 2 sec exposure. […]
Potency is the fitted concentration of half-maximal effect.

| Compound | Potency | activity change, negative = inhibition |
| --- | --- | --- |
| COc1cccc2c1C(=O)c1c(O)c3c(c(O)c1C2=O)CC(O)(C(C)=NO)CC3OC1CC(N)C(O)C(C)O1 (centres undefined) | 0.708 µM (active) |  |
| O=C1NC(=O)N(CCc2ccc(F)cc2)C(=O)/C1=C/C=C/c1ccccc1 | 7.94 µM (active) |  |
| CC12CCC3C(CCC4(O)CC(O)CCC34C=NO)C1(O)CCC2C1=COC(=O)C1 (centres undefined) | 0.282 µM (active) |  |
| C[C@@H]1C[C@@H]([C@H](O)CC2CC(=O)NC(=O)C2)C(=O)[C@@H](C)C1 | 1.26 µM (active) |  |
| COC1C(O)C(C)OC(OC2C(Oc3cccc4c(O)c5c(=O)oc6ccc(C)c7c(=O)oc(c34)c5c67)OC(C)C(O)C2O)C1O (centres undefined) |  | -5.87% [at 11.5 µM] |
| CC(=O)OC1CC2(O)C3CCC4CC(O)CCC4(C)C3CCC2(C)C1C1=CC(=O)OC1 (centres undefined) | 0.316 µM (active) |  |
| c1ccc2sc(N3CCNCC3)nc2c1 |  | -24.4% |
| N#Cc1ncc(N=Cc2ccc(N(CCCl)CCCl)cc2)s1 | 2 µM (active) |  |
| CC1CC(C)CC(C)C(O)C(C#N)=CC=CCC(C2CCCC2C(=O)O)OC(=O)CC(O)C(C)C1 (centres undefined) | 0.501 µM (active) |  |
| Cc1cc(N(CCCl)CCCl)ccc1C=NNC(=O)c1cccnc1 | 1.58 µM (active) |  |
| COC(=O)C(O)(c1ccc(NC(=S)NC(=O)c2ccc(Cl)cc2Cl)c(C)c1)C(F)(F)F (centres undefined) |  | -8.26% [at 11.5 µM] |
| CNC(=O)Nc1ccc(C(=O)N/N=C\C23CC[C@@H](O)CC2(O)CC[C@@H]2[C@@H]3CCC3(C)C(C4=CC(=O)OC4)CCC23O)cc1 (some centres undefined) | 25.1 µM (active) |  |
| C[C@H]1[C@@H](OS(=O)(=O)O)C[C@@H]2C[C@H]([C@@H](O)c3cc(=O)[nH]c(=O)[nH]3)NC3=NC[C@H]1N32 | 7.94 µM (active) |  |
| NC(Cc1ccc(Cl)cc1)c1csc(Nc2ccccn2)n1 (centres undefined) | 22.4 µM (active) |  |
| CN1C2CCC1/C(=C/c1ccccn1)C(=O)/C2=C\c1ccccn1 | 0.398 µM (active) |  |
| O=[N+]([O-])c1oc2ccc3ccccc3c2c1CCO | 14.1 µM (active) |  |
| CC12CCC(O)CC1CCC1C2CCC2(C)C(C3=CC(=O)OC3)C(O)CC12O (centres undefined) | 3.16 µM (active) |  |

| Compound | Potency | activity change, negative = inhibition |
| --- | --- | --- |
| C1=NCCc2c1[nH]c1ccccc21 | 3.16 µM (active) |  |
| O=c1[nH]c2ccccc2n1C1CCN(C(c2cc3ccccc3o2)c2nnnn2-c2ccc3c(c2)OCCO3)CC1 (centres undefined) | 3.16 µM (active) |  |
| CN1C(=O)NC(=O)/C(=C\C=C\c2ccccc2[N+](=O)[O-])C1=O | 11.2 µM (active) |  |
| CCC(C)(O)C(=O)OC1C(=O)OC2CC3C(C)=CC(=O)C(O)C3(C)C3C4(O)OCC23C1C(C)C4O (centres undefined) | 0.251 µM (active) |  |
| CC1OC(OC2C(O)CC(OC3C(O)CC(OC4CCC5(C)C(CCC6C5CCC5(C)C(C7=CC(=O)OC7)C(O)CC65O)C4)OC3C)OC2C)CC(O)C1O (centres undefined) | 0.316 µM (active) |  |
| CCCCCCC(=O)N/N=C/c1c(O)n(CCc2ccccc2)c(=O)[nH]c1=O | 12.6 µM (active) |  |
| C[C@H]1CCC[C@@H](O)CCC/C=C/c2cc(O)cc(O)c2C(=O)O1 | 1.41 µM (active) |  |
| Cc1cccc(C)c1-n1nnnc1C(c1cc2ccccc2o1)N1CCC(n2c(=O)[nH]c3ccccc32)CC1 (centres undefined) | 3.16 µM (active) |  |
| COc1ccc(CCNCc2ccc(F)cc2)cc1OC |  | -6.67% [at 11.5 µM] |
| COc1cc(C(=O)NN=Cc2ccc(N(CCCl)CCCl)cc2)cc(OC)c1OC | 8.91 µM (active) |  |
| C[C@H]1CCC[C@H](O)CCCCCc2cc(O)cc(O)c2C(=O)O1 | 3.16 µM (active) |  |
| CCCCCCC(=O)N/N=C/c1c(O)n(CCCC)c(=S)[nH]c1=O | 15.8 µM (active) |  |
| CC[C@@]1(O)C(=O)OCc2c1cc1n(c2=O)Cc2cc3c(NC(=O)CN)cccc3nc2-1 | 0.112 µM (active) |  |
| CC12CCC(O)CC1CCC1C2CCC2(C)C(C3=CC(=O)OC3)CCC12O (centres undefined) | 0.398 µM (active) |  |
| C[C@]12CC[C@H](O)C[C@H]1CC[C@@H]1[C@@H]2CC[C@]2(C)[C@@H](C3=CC(=O)OC3)CC[C@]12O | 0.282 µM (active) |  |
| COc1ccc(O)c2c(=O)c3c(OC)cc4c(c3oc12)C1C=COC1O4 (centres undefined) | 2 µM (active) |  |
| C[C@@H]1O[C@@H](O[C@@H]2C=C3CC[C@@H]4C(CC[C@]5(C)[C@@H](c6ccc(=O)oc6)CC[C@]45O)[C@@]3(C)CC2)[C@H](O)[C@H](O)[C@H]1O (some centres undefined) | 0.112 µM (active) |  |
